Screens deposited in PubChem BioAssay by several laboratories.
TIM10 inh: TIM10 yeast growth inhibition; S. cerevisiae TIM10 strain growth, BacTiter-Glo luminescence, 24 h; inhibition, % at 10 µM; actives 1.4% (n = 330,000); AID 463195;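 active = inhibition of 40% or more at the single tested concentration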;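 also: wild-type TIM10 isogenic control strain grown at permissive 25 °C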
NALP1 yeast inh: NALP1 inhibition; S. cerevisiae NALP1/ASC/caspase-1 growth, X-gal OD620, 72 h; inhibition, % at 10 µM; actives 0.61% (n = 280,000); AID 2071; in the data active = inhibition mostly above about 24%, no sharp cut-off; inactive = mostly below about 32%
NALP3 yeast inh: NALP3 inhibition in yeast; actives 0.39% (n = 330,000); Yeast reconstituted NLRP3/ASC/caspase-1, beta-gal luminescence, 24 h; inhibition, % at 10 µM; AID 2825;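 active = inhibition of 50% or more; inactive = inhibition below 50%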
tim23-1 inh: tim23-1 yeast growth inhibition | S. cerevisiae tim23-1 growth, BacTiter-Glo luminescence, 24 h | inhibition, % at 20 µM | actives 1.3% (n = 330,000);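 active = growth inhibition of the mutant yeast at or above 50%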;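 also: temperature-sensitive mutant grown at 25 °C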
tim10-1 inh: growth inhibitors of tim10-1 mutant yeast | S. cerevisiae tim10-1 ts strain growth, BacTiter-Glo, 24 h | inhibition, % at 20 µM | actives 2.2% (n = 330,000);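 active = inhibition of at least 40%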;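 also: mutant grown at 25 °C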
PfHsp90 set2: growth inhibition of yeast expressing Plasmodium Hsp90. actives 0.32% (n = 310,000). S. cerevisiae expressing PfHsp90, BacTiter-Glo ATP, 48 h; yeast lacking PDR1 and PDR3 efflux regulators. inhibition, % at 9.4 µM;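 active = every replicate shows inhibition above about 80%, whatever the replicate mean, limit read from the data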
tim23-1 confirm: confirmation of tim23-1 mutant yeast growth inhibitors | shares compounds with tim23-1 inh | S. cerevisiae tim23-1 growth, BacTiter-Glo luminescence, 24 h | inhibition, % at 20 µM | actives 83% (n = 4,400) | AID 463218;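 active = inhibition above about 39% in either of two replicate wells at 20 µM, limit read from the data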;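 also: temperature-sensitive tim23-1 mutant grown at 25 °C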
Large screens that a line does not name were inactive (follow-up assays come after a bar, where shown). Compounds with a hit are over-represented: about 4.1% of the library has one in this group of screens.

CCOc1ccc(NC(=S)N2CCC(c3ccc(C)cc3)C2)cc1 (stereo not given)	tim23-1 inh 64 | tim23-1 confirm 41
Cc1cc(Br)ccc1NC(=O)C1CCN(C(=O)c2ccco2)CC1	none
COc1ccc2nc(/C=N/NC(=O)CCCCCNC(=O)OC(C)(C)C)ccc2c1	none (no result: NALP1 yeast inh)
C/C(=N\OCC(=O)N/N=C/c1ccccc1O)c1cccs1	tim23-1 inh 56 (no result: PfHsp90 set2) | tim23-1 confirm 57
Cc1ccc(CN2CCN(/N=C/c3cc(Br)cc(Br)c3O)CC2)cc1	tim23-1 inh 59 | tim23-1 confirm 59
c1ccc2c(c1)-c1nc3ccccc3cc1C2N1CCOCC1 (stereo not given)	none (no result: TIM10 inh, NALP1 yeast inh, NALP3 yeast inh, tim23-1 inh, tim10-1 inh)
Cc1cccc(NC(=S)Nc2cccc(C(F)(F)F)c2)n1	none
CC(=O)N1CCc2cc(S(=O)(=O)NC(Cc3ccccc3)C(=O)O)ccc21 (stereo not given)	none
Cc1cc(N)n2nc(-c3ccccc3)c(-c3ccccc3)c2n1	tim23-1 inh 59 | tim23-1 confirm 46
COCCNC(=O)/C(C#N)=C/C=C/c1ccccc1	none
O=C1NC2=C(C(=O)CCC2)C(c2ccc([N+](=O)[O-])cc2)N1 (stereo not given)	none
Cc1cc(N=Cc2cc(Br)ccc2O)no1	tim23-1 inh 67 (no result: PfHsp90 set2) | tim23-1 confirm inactive
N/C(=N\OC(=O)c1ccncc1)c1cccc([N+](=O)[O-])c1	none
Cc1cccc(Oc2nc(-c3ccccn3)nc3ccccc23)c1	tim23-1 inh 51 | tim23-1 confirm 46
Cc1ccccc1Nc1nc2ccccc2s1	tim23-1 inh 50 | tim23-1 confirm inactive
COc1ccccc1Nc1nc(Cl)c(C=O)s1	none (no result: PfHsp90 set2)
CCOc1ccc(N(C(C)C(=O)NC2CCCCCC2)S(C)(=O)=O)cc1 (stereo not given)	none
O=C1NC(=Nc2ccccc2Cl)S/C1=C\c1cccc([N+](=O)[O-])c1O	none
CCCc1[nH][nH]c(=O)c1C(c1ccc(Br)cc1)C(C#N)C#N (stereo not given)	tim23-1 inh 59 | tim23-1 confirm inactive
CCOc1cc(C)cc2oc(=O)cc(-c3ccccc3)c12	none
N#Cc1nc(-c2cccs2)oc1NCc1ccccc1	none (no result: PfHsp90 set2)
COc1cccc(CN(C)C(=O)c2ccc(NC(=O)CC3SC(N4CCCC4)=NC3=O)cc2)c1OC (stereo not given)	none (no result: NALP1 yeast inh)
O=C(CSc1cccs1)Nc1ccc2ccccc2c1	tim23-1 inh 55 | tim23-1 confirm 57
CN=C1S/C(=C\c2ccc(Cl)cc2)C(=O)N1C	none
CC[C@@]1(c2ccccc2OC)ON(c2ccccc2C(F)(F)F)C1=O	tim23-1 inh 57 (no result: NALP1 yeast inh) | tim23-1 confirm 51
O=C(/C=C\Nc1cccc(F)c1)c1cccs1	tim23-1 inh 53 | tim23-1 confirm 51
CC(C)(C)NC(=O)CSc1nc(-c2ccc(F)cc2)cs1	tim23-1 inh 77 | tim23-1 confirm inactive
Cc1ccc2occ(/C=N/NC(=O)c3ccccc3Br)c(=O)c2c1	tim23-1 inh 63 | tim23-1 confirm 66
Cn1nc(-c2ccccc2F)c2cc(C(=O)Nc3ccc4c(c3)OCCO4)sc21	tim23-1 inh 54 | tim23-1 confirm 55
Cc1ccccc1CS(=O)(=O)CC(O)CN1CCCC1=O (stereo not given)	none
Cn1nnc(NC(=S)NC(=O)c2cccs2)n1	none
CCCNC(=O)c1n[nH]c2c1CC(C(C)(C)CC)CC2 (stereo not given)	tim23-1 inh 57 (no result: NALP1 yeast inh) | tim23-1 confirm 58
O=C(CSCc1ccc(F)cc1)Nc1nc2c(s1)CCCC2	tim23-1 inh 56 | tim23-1 confirm 41
CCN1C(=O)c2cccc3c(S(=O)(=O)N(C(=O)c4cccnc4)c4ccc(OC)cc4)ccc1c23	none
COc1ccc(Oc2nc(C)nc3c2oc2ccccc23)cc1	none
CC(C)(C)c1csc(NC(=O)c2ccc(Br)o2)n1	tim23-1 inh 53 | tim23-1 confirm 48
COc1cccc(-n2c(N)cc(=O)nc2SCC(=O)N2CCN(c3ccccc3)CC2)c1	none
Oc1ccc(-c2csc(-c3ccccc3)n2)cc1O	tim23-1 inh 58 | tim23-1 confirm inactive
C=CCn1c(SCC(=O)N(C(C)CC)C2CCS(=O)(=O)C2)nc2ccccc2c1=O (stereo not given)	none (no result: NALP1 yeast inh)
CC(C)c1nc(NCc2ccccc2)c(C#N)c2c1CCCC2	none
O=Cc1sc(Nc2ccccc2)nc1Cl	tim23-1 inh 51 | tim23-1 confirm 49
Cc1ccn2cc(C(=O)Nc3ccccc3N3CCOCC3)nc2c1	tim23-1 inh 56 (no result: PfHsp90 set2) | tim23-1 confirm 41
CN=C1S/C(=C\c2cccc(Cl)c2Cl)C(=O)N1C	tim23-1 inh 50 (no result: NALP1 yeast inh, PfHsp90 set2) | tim23-1 confirm 60
O=C(c1ccoc1)N1CCC2(CC1)Oc1ccc(F)cc1C(=O)C21CC(c2ccc(Cl)cc2)=NO1 (stereo not given)	none (no result: PfHsp90 set2)
Cc1cc(SCC(=O)Nc2ccc3[nH]c(=O)[nH]c3c2)nc2ccccc12	none (no result: NALP1 yeast inh)
CC(C)CN1C(=O)c2ccc(NC(=O)c3ccco3)cc2C1=O	tim23-1 inh 52 | tim23-1 confirm 53
COc1ccc(-n2cc(-c3ccccc3)[n+]3c2CCCCC3)cc1	none
O=C(N/N=C\c1ccc(-c2ccccc2[N+](=O)[O-])o1)C1COc2cc3ccccc3cc2O1 (stereo not given)	tim23-1 inh 58 | tim23-1 confirm 53
COC(=O)CC1COc2ccccc2N1S(=O)(=O)c1ccc(Br)cc1 (stereo not given)	tim23-1 inh 53 | tim23-1 confirm inactive
COc1ccc(CCNC(=O)c2ccc(NC(=O)CC3SC(N4CCCCC4)=NC3=O)cc2)cc1 (stereo not given)	none (no result: TIM10 inh, NALP1 yeast inh, NALP3 yeast inh, tim23-1 inh, tim10-1 inh)
C/C(N)=C(/C#N)C(=O)CSc1nc2ccccc2c(=O)n1Cc1ccc(C)cc1	tim23-1 inh 57 | tim23-1 confirm inactive
Cc1nc2scc(C)n2c(=O)c1S(=O)(=O)Nc1ccc(N2CCOCC2)cc1	tim23-1 inh 71 | tim23-1 confirm 47
COCCN1CC(CNC(=O)c2cc(COc3ccccc3SC)on2)CC1=O (stereo not given)	none
O=C(c1cc(-c2ccccc2Cl)nc2ccccc12)N1CCN(c2ccccn2)CC1	tim23-1 inh 54 (no result: NALP1 yeast inh, PfHsp90 set2) | tim23-1 confirm 44
COc1ccccc1N1CCN(C(=O)c2ccc(-c3ccc(Cl)cc3)o2)CC1	tim23-1 inh 52 (no result: NALP1 yeast inh, PfHsp90 set2) | tim23-1 confirm 48
O=C(c1cc(Br)ccc1Cl)N1CCN(c2ccccn2)CC1	none
Cc1c(C(=O)Nc2nc3ccccc3[nH]2)oc2ccc(Br)cc12	none
Cc1ccc(NC(=O)COC(=O)C2CCC2)cc1S(=O)(=O)N1CCOCC1	none (no result: NALP1 yeast inh)
O=C(c1cc(-c2ccccc2Cl)nc2ccccc12)N1CCN(c2ccccc2O)CC1	none (no result: NALP1 yeast inh, PfHsp90 set2)
O=C(Nc1ccccc1[N+](=O)[O-])c1cccc(N2C(=O)CCC2=O)c1	none
